Source: PubChem BioAssay
GLP1R inv ag – qHTS of GLP-1 Receptor Inverse Agonists (Inhibition Mode). Glucagon-like peptide 1 receptor (Homo sapiens), P43220. HEK293 GLP-1R CRE-luciferase, luminescence, 24 h; GLP-1R form is constitutively active. Potency, µM (series often up to 38.3 µM), hits mostly inhibitors. 1.6% of 410,000 active. AID 624417, 2012; also: nearly all actives have a fitted effect of over 55% in size
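qHTS in 1536-well format: reporter HEK293 cells expressing constitutive GLP-1R activity in DMEM + 10% Nu serum, 24 hr with compounds at 37 deg C, luminescence read after 12 min with detection reagent.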
GLP1R cytotox – qHTS of GLP-1 Receptor Inverse Agonists: Cytotox Screen; HEK293 cAMP-luciferase reporter cells, luminescence, 24 h; Potency, µM (doses to about 38.3 µM), hits mostly inhibitors; 0.13% of 410,000 active;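 also: loss of luciferase light is scored as toxicity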
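Compound-treated cells are incubated 24 hr at 37 deg C under 5% CO2 after a 12 hour attachment period, then luciferase detection reagent is added and luminescence is measured following 12 min at room temperature; lowered signal indicates toxicity.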
GLP-1R agonist – qHTS of GLP-1 Receptor Agonists; Glucagon-like peptide 1 receptor (Homo sapiens), P43220; HEK293 GLP-1R CRE-luciferase, luminescence, 4-6 h; cells express a hypersensitive GLP-1R form; Potency, µM (series often up to 45.6 µM), actives largely listed as activators; 0.007% of 380,000 active; AID 624172, 2012
PTHR1 ag – qHTS for PTHR1 Agonists: Primary Screen; Parathyroid hormone/parathyroid hormone-related peptide receptor (Homo sapiens), Q03431; HEK293 GP2 PTHR1 cells, GloSensor cAMP luminescence, 1 h; Potency, µM (titrated, usually from 115 µM), usual class: activators; 0.075% of 410,000 active; AID 743266, 2014; also: nearly all actives have a fitted effect of over 55% in size
Target sequence (Q03431 whole entry, looked up): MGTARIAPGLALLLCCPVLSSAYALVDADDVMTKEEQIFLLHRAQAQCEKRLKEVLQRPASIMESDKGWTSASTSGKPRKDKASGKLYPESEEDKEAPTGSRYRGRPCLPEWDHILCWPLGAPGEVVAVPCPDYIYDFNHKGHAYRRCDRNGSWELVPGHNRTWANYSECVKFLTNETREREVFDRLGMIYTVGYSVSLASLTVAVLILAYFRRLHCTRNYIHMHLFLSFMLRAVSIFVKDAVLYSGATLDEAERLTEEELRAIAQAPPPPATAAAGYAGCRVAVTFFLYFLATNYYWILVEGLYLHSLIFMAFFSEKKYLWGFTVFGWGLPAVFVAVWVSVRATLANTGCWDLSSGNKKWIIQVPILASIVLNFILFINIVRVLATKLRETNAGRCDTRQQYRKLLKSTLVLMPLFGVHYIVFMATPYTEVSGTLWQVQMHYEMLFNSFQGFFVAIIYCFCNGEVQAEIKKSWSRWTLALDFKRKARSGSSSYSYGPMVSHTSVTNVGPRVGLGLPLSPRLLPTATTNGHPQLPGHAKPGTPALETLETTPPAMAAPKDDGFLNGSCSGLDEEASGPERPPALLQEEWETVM
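HEK-293-derived GP2 cells expressing PTHR1 and a GloSensor cAMP reporter, 3,000/well, plated overnight, given luciferin plus IBMX (each 0.5 mM as added) for 1 h at 37 °C, then compound for 1 h at 37 °C. Luminescence was read after 15 min at room temperature.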
Of the large screens only hits and unclear results are named; the others gave an inactive call. Only some compounds are listed: those with a hit (about 1.7% of all), similar ones and a draw of the others. Calls follow the shape of the dose curve; as a rule, active = well fitted curve in the direction sought with a large enough effect; inconclusive = small, poorly fitted or top-dose-only effect, or another doubt; inactive = no such curve, though single readings can be large; an effect the other way counts as inactive or inconclusive.

Cn1nc(C(C)(C)C)c([N+](=O)[O-])c1C(=O)Nc1ccc(Br)cc1	GLP1R inv ag 2.82µM
O=C(CSc1nccn1Cc1ccccc1)NCc1ccccc1Cl	none
Cc1cc(-c2ccc(C)c(S(=O)(=O)N(Cc3cccs3)C(C)C)c2)on1	GLP1R inv ag 13µM (no result: GLP-1R agonist)
CCN1CCN(c2ccc(NC(=O)c3ccc(Cl)c(S(=O)(=O)N4CCCC4)c3)cc2)CC1	GLP1R inv ag 3.55µM
Cc1ccc(C(=O)N(CCN2CCCCC2)CC2CCCN(C3CCCC3)C2)s1 (stereo unspecified)	GLP1R inv ag 8.91µM, GLP1R cytotox inconclusive
CCc1nnc(SCc2cccc(F)c2)c2cc3sc(C)cc3n12	GLP1R inv ag inconclusive (no result: GLP-1R agonist)
C#CCn1c(S(=O)(=O)Cc2ccc(F)cc2)nc(-c2ccccc2)c1-c1ccccc1	GLP1R inv ag 5.62µM
C=C1CCN([C@@H](CC(C)C)C(=O)NCc2ccc(Cl)c(Cl)c2)S(=O)(=O)c2ccccc21	GLP1R inv ag 11µM
COc1cccc2c1C(=O)c1c(O)c3c(c(O)c1C2=O)C[C@@](O)(C(=O)CO)C[C@@H]3O[C@H]1C[C@H](N)[C@H](O)[C@H](C)O1	GLP1R inv ag inconclusive, GLP1R cytotox inconclusive
CCOC(=O)c1cccc(NS(=O)(=O)c2c(C)nc3sc(C)cn3c2=O)c1	none (no result: GLP-1R agonist)
Cc1ccc(CNC(=O)c2ccc(Cl)c(S(=O)(=O)N3CCCCC3)c2)cc1	GLP1R inv ag 10µM
CC(C)C[C@@H]1NC(=O)[C@H](Cc2ccccc2)N(C)C(=O)[C@H](C)NC(=O)c2ccccc2NC(=O)[C@H](Cc2ccc(O)cc2)N(C)C1=O	GLP1R inv ag 10µM, GLP1R cytotox inconclusive
COc1ccc(-c2noc(CC(=O)N(C)c3cc(Cl)c(OC)cc3OC)n2)cc1	none (no result: GLP-1R agonist)
COCCN(C(=O)COC(=O)c1ccccc1Nc1ccccc1)c1c(N)n(Cc2ccccc2)c(=O)[nH]c1=O	GLP1R inv ag 12.6µM
C=C1CCN([C@H](C(=O)NCc2ccc(Cl)c(Cl)c2)C(C)C)S(=O)(=O)c2ccccc21	GLP1R inv ag 10µM
O=C(NCc1nc(-c2ccc(C(F)(F)F)cc2)no1)Nc1ccc(OC(F)(F)F)cc1	GLP1R inv ag 2.8µM, GLP1R cytotox inconclusive
CCC(=O)Nc1nc(-c2ccc3c(c2)OCCO3)cs1	none
C[C@@H]1[C@@H](Sc2ccccc2)CC(=O)O[C@@H]1c1ccc(-c2ccccc2)cc1	GLP1R inv ag inconclusive
Cc1ccc(S(=O)(=O)Nc2ccccc2CNc2ncc(Br)cc2Br)cc1	GLP1R inv ag 10µM
CCCOc1ccc(N2C(=O)CC(N(CCc3ccc(OC)c(OC)c3)C(=S)Nc3ccccc3)C2=O)cc1 (stereo unspecified)	GLP1R inv ag 5.6µM
O=C(NCCCCc1ccccc1)c1cccc(NC(=O)c2ccccc2)c1	GLP1R inv ag 10µM
NC(N)=N/N=C(\N=Nc1ccccc1)c1ccc(Cl)cc1	GLP1R inv ag 10µM, GLP1R cytotox inconclusive
COc1ccc(Nc2ccnc3ccccc23)cc1	GLP1R inv ag inconclusive
O=C(O)c1ccc(Nc2nc3c(s2)CCCC3)cc1	GLP1R inv ag 1.78µM
CCC(/C=C1\Oc2ccc(OC)cc2N1C)=C\c1sc2ccccc2[n+]1CCCS(=O)(=O)[O-]	none
Cc1ccc(C)c(OCCn2cc(C(=O)c3ccco3)c3ccccc32)c1	none (no result: GLP-1R agonist)
Nc1nc(-c2ccccc2)c(CCCOc2ccc(NC(=O)CBr)cc2)c(=O)[nH]1	GLP1R cytotox 10µM
CC(=O)Nc1sc2c(c1CN1CCN(c3ccc(F)cc3)CC1)CCCC2	GLP1R inv ag 7.08µM
COc1ccc(CCNC(=O)C2COc3ccccc3C2)cc1OC (stereo unspecified)	none (no result: GLP-1R agonist)
CCOc1cc(CNCc2cccs2)cc(Br)c1OCC	GLP1R inv ag 10µM
O=C(Nc1ccc2ccccc2c1)C(c1ccccc1)C1CCCC1 (stereo unspecified)	GLP1R inv ag 5µM
N#C/C(=C(/O)COC(=O)CSc1ccc(Cl)cc1)c1nc2ccccc2[nH]1	GLP1R inv ag inconclusive, GLP1R cytotox 8.9µM
Cc1nc2c(C(=O)NC(C)c3ccccc3)cnn2c(C)c1Cc1ccccc1 (stereo unspecified)	GLP1R inv ag inconclusive (no result: GLP-1R agonist)
CC(C)(C)c1ccc(C(=O)NC(=S)N2CCCCCC2)cc1	GLP1R inv ag 7.1µM, GLP1R cytotox inconclusive
Cc1cc(=O)n2nc(N3CCCC(C(=O)NCCc4ccccc4)C3)sc2n1 (stereo unspecified)	none
Cc1ccc2c(=O)cc(C(=O)Nc3ccc(S(=O)(=O)N4CCC(C)CC4)cc3)oc2c1C	none (no result: GLP-1R agonist)
O=C(Nc1nc2c(s1)CCCC2)c1cccs1	GLP1R inv ag 10µM
CCOc1ccc(CCNC(=O)c2cc3c(=O)oc4ccc(C)cc4c3s2)cc1OCC	none
COc1ccc(N2C(=O)CS(=O)(=O)C23C(=O)N(Cc2c(F)cccc2Cl)c2ccccc23)cc1 (stereo unspecified)	none
CCOC(=O)Nc1ccc2c(c1)N(C(=O)OC)c1ccccc1CC2	none
COc1ccccc1NC(=O)CSc1nnc(C2CCCCC2)n1-c1ccccc1	GLP1R inv ag 3.2µM
COc1ccc(-c2cc(C)no2)cc1S(=O)(=O)N1CCN(c2ccccn2)CC1	none
O=S(=O)(NCC(c1ccco1)N1CCN(c2ccc(F)cc2)CC1)c1ccc2c(c1)OCCO2 (stereo unspecified)	GLP1R inv ag 10µM
CCc1ccc(Nc2cc(C)nc3nc(Cc4ccc(Cl)cc4)nn23)cc1	none (no result: GLP-1R agonist)
O=C(CC1C(=O)N(c2ccccc2)C(=O)N1CCC1=CCCCC1)Nc1ccc(F)cc1 (stereo unspecified)	GLP1R inv ag 10µM (no result: GLP-1R agonist)
CC(C)C[C@@H](N)C(=O)O	none (no result: GLP1R inv ag, GLP1R cytotox, PTHR1 ag)
COC(=O)c1sccc1S(=O)(=O)N(CC(=O)Nc1cc(F)ccc1F)c1ccc(C)c(C)c1	GLP1R inv ag inconclusive (no result: GLP-1R agonist)
Cc1ccc(NC(=O)CN2C(=O)CSc3ccc(S(=O)(=O)N4CCCCC4)cc32)cc1	GLP1R inv ag 5µM
O=C(CSCc1ccccc1)N/N=C/c1ccccc1OCc1ccccc1	none
O=C(c1cnn2ccccc12)N1CCN(C2CCCCC2)CC1	none
CC1(C)CC(NS(=O)(=O)c2ccc3ccccc3c2)CC(C)(C)N1	GLP1R inv ag 11.2µM
COc1ccc(N2CCN(C(=O)c3c(C)oc4ncnc(N5CCCCC5)c34)CC2)cc1	GLP1R inv ag 11.2µM, PTHR1 ag inconclusive (no result: GLP-1R agonist)
CC1=C(C(=O)Nc2ccc(Cl)cc2)C(c2ccccc2)n2ncc(C(=O)Nc3ccccc3)c2N1 (stereo unspecified)	GLP1R inv ag inconclusive (no result: GLP-1R agonist)
CN1CCN(CCNC(=O)c2ccc3nc(-c4ccc(F)cc4)c(-c4ccc(F)cc4)nc3c2)CC1	GLP1R inv ag 5.6µM, GLP1R cytotox inconclusive
N=c1n(CCN2CCCCC2)c2ccccc2n1CC(=O)c1cccs1	GLP1R inv ag 5.62µM
O=C1c2ccccc2C(=O)C1(c1ccccc1)N1CCN(c2cccc(C(F)(F)F)c2)CC1	GLP1R inv ag inconclusive (no result: GLP-1R agonist)
Cc1ccc(NC(=S)NCCSc2ccc(Cl)cc2)c(C)c1	GLP1R inv ag 10µM, GLP1R cytotox inconclusive
Cc1ccc(NC(=S)Nc2ccccn2)c(C)c1	GLP1R inv ag inconclusive, GLP1R cytotox 5.01µM
COc1ccc(C(=O)Nc2nnc(S(=O)(=O)N(C)c3ccc(Cl)cc3)s2)cc1OC	none (no result: GLP-1R agonist)
CCN(CC)S(=O)(=O)c1cccc(C(=O)N[C@H](C(=O)NCc2ccccc2F)C(C)C)c1	GLP1R inv ag inconclusive
